Assay [1] in a line: reducers of endogenous Her2 protein level, primary screen, SKBR3 breast tumor cells, AlphaScreen, ATP viability (AID 461;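 active = Her2 level under about 52% in both replicate screens, with viability over 70% of control, limit read from the data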;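 as to Her2 level: lower value means less Her2 protein in the cells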;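 as to viability: percent of carrier control wells set as 100% viability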). The settings on record: 18-24 h, measured here: SKBR3 viability, ATP luminescence, at 10 µM.
The target of assay [2] is Receptor tyrosine-protein kinase erbB-2 (Homo sapiens) (UniProt P04626). Described as above. The settings on record: 18-24 h, at 10 µM, stronger effect = lower value.
A short description of assay [3]: SK-BR-3 cell growth inhibitors, pilot screen, 24 h, human (AID 572;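 active = viability at or below 10% of carrier control in both of two separate runs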;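 also: compound exposure lasted between 18 and 24 h rather than exactly 24 h; 100% = carrier-treated control wells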). Particulars: SK-BR-3 viability, CellTiter-Glo luminescence, at 10 µM, stronger effect = lower value. Background: ATP-based viability assays read luminescence as a measure of living cells.
Assay [4] in a line: HUVEC growth inhibition – cell-based, human, primary screen (AID 575;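 active = viability at or below 30% in both replicate assays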;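 also: 100% = median of untreated cell wells with 0.1% DMSO on each plate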). The settings on record: HUVEC proliferation, CellTiter-Glo luminescence, 72 h; at 10 µM; stronger effect = lower value.
Assay [5] in a line: growth inhibitors of H69AR lung tumor, primary screen, human, duplicate replicates (AID 580;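 active = viability at or under a set limit in both replicates, limit being median viability minus 3 SD, cut at about 48% in these data, passing the limit was not always enough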;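 also: 100% = mean luminescence of untreated wells and 0% = no signal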). The settings on record: H69AR lung tumor cells viability, ATP luminescence, 72 h; at 10 µM; stronger effect = lower value.
Assay [6] is described as follows: reversal of MRP1-mediated doxorubicin resistance, pilot screen, H69AR cells, doxorubicin co-treatment (AID 601;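 active = viability loss from added drug above about 55%, and viability with drug at most 40%, in both replicates, limit read from the data, passing the limit was not always enough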). Particulars: CellTiter-Glo, 72 h, at 10 µM; for differential viability (reversal): stronger effect = higher value.
A short description of assay [7]: 384-well plate pilot, post-Golgi transport modulator project, inhibition of yeast transport mutant growth (AID 636; in the data active = inhibition above about 31%). The settings on record: absorbance 615 nm, about 18 h, stronger effect = higher value.
The nature of assay [8]: growth suppression of yeast trafficking mutant, preliminary HTS, modulators of trafficking downstream of Golgi apparatus project, 1536-format plate, OD 615 nm (AID 637). The settings on record: yeast transport mutant growth, absorbance 615 nm, 18 h; stronger effect = higher value.
Assay [9] in a line: OD615 S. cerevisiae growth inhibition, permissive medium, pilot counter-assay, permissive growth control for S. cerevisiae lifespan shortening project (AID 705;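 active = growth inhibition above 25% in both replicates, a cutoff set 3 SD above the mean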). Particulars: OD615, 24 h, at 10 µM, stronger effect = higher value.
Assay [10] in a line: Restrictive medium S. cerevisiae growth inhibition, OD615, pilot screen of yeast lifespan reduction project, restrictive growth control (AID 706;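 active = growth inhibition above a set limit, 3 SD over mean compound inhibition, in both replicates, cut at about 43% in these data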;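 also: modified DeaD lifespan yeast strain shifted to restrictive glucose medium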). Particulars: OD615, 48 h, at 10 µM, stronger effect = higher value.
Assay [11] is described as follows: viability gain of MRP-1-high H69AR cells under doxorubicin, pilot screen, MRP-1 activator project, CellTiter-Glo, duplicate (AID 807;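 active = viability increase at or above a cutoff of the median across tested compounds plus 3 SD, cut at about 8.5% in these data, passing the limit was not always enough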;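 also: compound pretreatment 18-22 h then 72 h combined with doxorubicin; 0% = doxorubicin alone and 100% = vehicle without doxorubicin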). The settings on record: H69AR viability with doxorubicin, CellTiter-Glo luminescence; at 10 µM; stronger effect = higher value.
Assay [12] is described as follows: growth suppression of beta-catenin knockout HCT116, pilot screen, human colon tumor cells (AID 823;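 active = cell viability at or below a set limit in both duplicate runs, the limit being the all-compound median minus 4 SD, cut at about 23% in these data, passing the limit was not always enough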;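 also: 0% = wells killed by 20 µM Hyamine and 100% = untreated DMSO cell wells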). The settings on record: CellTiter-Glo, 60 h, at 10 µM, stronger effect = lower value.
Assay [13] is described as follows: growth suppression of PTEN-deleted HCT116, pilot screen, cell-based, HCT116 clonal line, CellTiter-Glo (AID 824;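 active = viability at or below 27.92% in each of two runs, the all-compound median minus 4 SD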;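 also: 0% = 20 µM Hyamine control and 100% = vehicle cell control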). Particulars: 60 h, at 10 µM, stronger effect = lower value.
The nature of assay [14]: inhibitors of the yeast RAM network, pilot screen, dse1pr::URA3 reporter, 5-FOA selection (AID 869;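 active = inhibition over a set limit, the all-compound mean plus 3 SD, in both replicate runs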;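 also: 0% = DMSO wells with no growth and 100% = 10 µM 1-NA-PP1 with full growth; RAM network block rescues cells from 5-FOA so hits raise OD615 growth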). The settings on record: S. cerevisiae dse1pr::URA3 5-FOA growth, OD615, 2 d; at 10 µM; stronger effect = higher value; strain carries analog-sensitive mutant Cbk1 kinase.
Assay [15] is described as follows: RAM signaling pathway blockade in yeast – S. cerevisiae, Pdr1DBD-CYC8 efflux-inhibited sensitized strain, primary screen (AID 1298;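 active = RAM network inhibition above 8.4% in each of two replicates, 3 SD over the compound average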;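 also: 0% = DMSO untreated cells without growth and 100% = 10 µM 1-NA-PP1 full growth; higher means more yeast growth rescued from 5-FOA killing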). The settings on record: S. cerevisiae cbk1-as DSE1-URA3 strain, 5-FOA growth OD615, 2 d; at 50 µM; stronger effect = higher value.
Where [16] appears, read: H69AR cells + 2 uM doxorubicin, measured here: viability with 2 uM doxorubicin, stronger effect = lower value.
Where [17] appears, read: H69AR cells, compound alone cytotoxicity.

Inconclusive results are not listed. The source made the active and inactive calls. Rule as the data show it, unless noted: active = inhibition above about 30%; inactive = the rest.

As a reminder, the viability is a read-out of living cells in per cent, often relative to untreated cells. One may read the inhibition as the drop in the measured response relative to a control, in per cent.

Chain of Receptor tyrosine-protein kinase erbB-2 (Homo sapiens) (P04626 whole entry, looked up): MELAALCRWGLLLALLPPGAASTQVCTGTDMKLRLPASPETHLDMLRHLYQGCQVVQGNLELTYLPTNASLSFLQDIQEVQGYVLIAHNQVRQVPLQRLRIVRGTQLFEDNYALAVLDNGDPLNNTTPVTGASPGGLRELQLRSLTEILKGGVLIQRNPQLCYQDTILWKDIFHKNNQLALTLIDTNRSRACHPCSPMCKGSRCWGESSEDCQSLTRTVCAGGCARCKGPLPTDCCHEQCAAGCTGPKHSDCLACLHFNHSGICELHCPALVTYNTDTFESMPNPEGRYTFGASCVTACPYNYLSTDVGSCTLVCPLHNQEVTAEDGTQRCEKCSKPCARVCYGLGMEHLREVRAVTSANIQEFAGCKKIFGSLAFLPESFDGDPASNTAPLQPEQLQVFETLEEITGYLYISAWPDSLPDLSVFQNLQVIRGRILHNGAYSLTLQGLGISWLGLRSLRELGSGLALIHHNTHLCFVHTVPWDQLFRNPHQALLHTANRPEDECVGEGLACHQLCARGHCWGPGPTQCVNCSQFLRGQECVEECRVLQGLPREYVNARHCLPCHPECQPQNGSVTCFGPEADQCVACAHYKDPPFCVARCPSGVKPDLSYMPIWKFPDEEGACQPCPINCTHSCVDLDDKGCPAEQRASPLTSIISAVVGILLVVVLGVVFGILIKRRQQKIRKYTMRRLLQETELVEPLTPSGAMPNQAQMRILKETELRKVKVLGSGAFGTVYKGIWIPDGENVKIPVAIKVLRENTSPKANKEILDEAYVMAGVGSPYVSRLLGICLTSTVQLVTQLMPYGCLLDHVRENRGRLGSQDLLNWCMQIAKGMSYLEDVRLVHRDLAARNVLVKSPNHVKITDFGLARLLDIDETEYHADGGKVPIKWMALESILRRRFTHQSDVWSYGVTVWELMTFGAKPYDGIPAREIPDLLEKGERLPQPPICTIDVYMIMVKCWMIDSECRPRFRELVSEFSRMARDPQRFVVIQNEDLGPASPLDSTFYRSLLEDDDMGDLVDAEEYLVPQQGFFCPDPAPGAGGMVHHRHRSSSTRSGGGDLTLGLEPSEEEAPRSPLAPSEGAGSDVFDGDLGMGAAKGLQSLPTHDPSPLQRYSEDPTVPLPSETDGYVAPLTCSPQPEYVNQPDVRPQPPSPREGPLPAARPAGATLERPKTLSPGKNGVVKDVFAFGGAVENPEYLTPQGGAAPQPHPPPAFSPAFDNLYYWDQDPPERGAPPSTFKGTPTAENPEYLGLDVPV

In the case of `N#CC(C(=O)Nc1ccccc1)=C1CCCCC1`, the viability in assay [1] was 99%; in [3] it was 99% (inactive); in [4], 85.5% (inactive); in assay [5] it was 109% (inactive); in assay [6] (setting [16]), 94.2%; in [6] (setting [17]) it was 109%. Also, the viability in assay [12] was 91.2% (inactive); in [13], 102% (inactive). In addition, the Her2 level in [2] was 89.5% (inactive). In addition, in assay [6] (H69AR cells + 2 uM doxorubicin), the differential viability (reversal) is 14.8% (inactive). For the same molecule, the inhibition in assay [7] is -4.67% (inactive); in assay [8], -3.55% (inactive); in assay [14], 1.52% (inactive). The growth inhibition in assay [9] was -25.1% (inactive); in assay [10], -18.8% (inactive). In assay [11], the viability increase was 1.71% (inactive). In addition, in assay [15], the RAM network inhibition was 4.92% (inactive).

For `Cn1c(NC(=O)c2ccccc2NC(=O)C(C)(C)C)nc2ccccc21`, the viability is 95% in [1]; 95% (inactive) in assay [3]; 62.8% (inactive) in [4]; 60.6% (inactive) in assay [5]; 77.5% in assay [6] (setting [16]); 60.6% in assay [6] (setting [17]). The results for the viability in assay [12] and in assay [13] were 47.1% (inactive) and 55.1% (inactive), respectively. For the same molecule, the Her2 level in [2] was 116% (inactive). Besides, the differential viability (reversal) in assay [6] (H69AR cells + 2 uM doxorubicin) was -16.9% (inactive). In addition, the inhibition was -1.73% (inactive) in assay [7], 2.33% (inactive) in assay [8] and -0.01% (inactive) in assay [14]. Also, the values for the growth inhibition in [9] and in assay [10] were 3.42% (inactive) and 8.1% (inactive), respectively. Besides, the viability increase in assay [11] is -2.36% (inactive). The RAM network inhibition in [15] is 1.74% (inactive).

With `COc1cc2c(cc1OC)-c1nnc(-c3cccs3)n1C(C)(C)C2`, the viability was 64.5% in [1]; 64.5% (inactive) in assay [3]; 114% (inactive) in [4]; 102% (inactive) in assay [5]; 99.1% in [6] (setting [16]); 102% in assay [6] (setting [17]). Besides, the results for the viability in [12] and in assay [13] were 90.4% (inactive) and 80.6% (inactive), respectively. Further, the Her2 level in [2] is 95.5% (inactive). Also, the differential viability (reversal) in [6] (H69AR cells + 2 uM doxorubicin) was 2.48% (inactive). The inhibition in assay [7] was 0.13% (inactive); in assay [8] it was -4.17% (inactive); in assay [14], 0.115% (inactive). The growth inhibition in assay [9] is -11.8% (inactive); in assay [10], -8.72% (inactive). Moreover, in assay [11], the viability increase was -2.78% (inactive). Besides, the RAM network inhibition in assay [15] is 0.94% (inactive).

On to `COc1nc(Oc2ccc(=O)n(C)n2)nc(N(C)C)n1`, for which the viability in assay [1] was 81%; in [3] it was 81% (inactive); in [4], 88.5% (inactive); in assay [5] it was 92.7% (inactive); in assay [6] (setting [16]) it was 95.1%; in assay [6] (setting [17]), 92.7%. The viability in assay [12] was 95.2% (inactive); in [13], 101% (inactive). Moreover, the Her2 level in assay [2] is 107% (inactive). In addition, the differential viability (reversal) in [6] (H69AR cells + 2 uM doxorubicin) is -2.47% (inactive). The inhibition in assay [7] is 1.67% (inactive); in assay [8], -9% (inactive); in assay [14], 2.61% (inactive). Further, the growth inhibition in assay [9] was -3.33% (inactive); in assay [10] it was 0.62% (inactive). In assay [11], the viability increase was 0.29% (inactive). Besides, the RAM network inhibition in assay [15] was 1.59% (inactive).

For the molecule `CCCCCn1c(CCNC(=O)CCC)nc2ccccc21`, the viability in [1] was 96.5%; in assay [3] it was 96.5% (inactive); in [4], 79.6% (inactive); in assay [5], 87.4% (inactive); in [6] (setting [16]) it was 82.4%; in assay [6] (setting [17]) it was 87.4%. The results for the viability in [12] and in assay [13] were 94% (inactive) and 87.2% (inactive), respectively. Moreover, in [2], the Her2 level was 102% (inactive). In addition, the differential viability (reversal) in assay [6] (H69AR cells + 2 uM doxorubicin) was 5.08% (inactive). Moreover, the inhibition was -4.67% (inactive) in assay [7], 1.17% (inactive) in [8] and 1.89% (inactive) in assay [14]. Besides, the growth inhibition in assay [9] was -0.135% (inactive); in [10] it was -11.5% (inactive). Further, in [11], the viability increase is -1.41% (inactive). Also, in assay [15], the RAM network inhibition is 2.6% (inactive).

These data come from PubChem BioAssay.
